SMILES strings stand for the structures. Activity calls are given as the source filed them.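 How the source made its calls: active means compounds whose cell count with miR-34 switched on is under 0.7 times the count with it off; inactive means the rest.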

Among the data in PubChem BioAssay are fold change and cell count values, retold here.

A short description of this assay: sensitizers of A549 cells to miR-34 induction, primary screen, imaging, A549 dox-inducible miR-34, nuclei and caspase counts (AID 1347080). Further: test concentration not given here. Conditions: A549 miR-34 inducible, Hoechst nuclei count, 48 h.
Setting [1] is: stronger effect = lower value, cell number ratio, induced over uninduced.
[2] abbreviates: measured here: relative caspase fold change +Dox/-Dox.
Where [3] appears, read: measured here: total cells with miR-34 induction, stronger effect = lower value.
Where [4] appears, read: measured here: total cells without miR-34 induction.

Consider `CCCCCCCCNC(=O)Cc1c(C)n(C(=O)c2ccc(Cl)cc2)c2ccc(OC)cc12`, for which the fold change reads like this: under setting [1], 1.03 (inactive); under setting [2], 0.978. Moreover, the cell count amounted to 5650 under setting [3] and 5490 under setting [4].

`Cc1nnsc1C(=O)Nc1ccc(-n2nc(C(F)(F)F)cc2C(F)(F)F)cc1`: the fold change is 1.08 (inactive) under setting [1] and 1.08 under setting [2]. Moreover, the cell count by setting is: under setting [3], 5850; under setting [4], 5430.

In the case of `CCCCC[C@H](O)/C=C/[C@@H]1[C@H](CCCCCCC(=O)O)[C@@H](O)C[C@H]1O`, the fold change was 0.957 (inactive) under setting [1] and 1.43 under setting [2]. In addition, the cell count reads like this: under setting [3], 6250; under setting [4], 6530.

`OCCC/C=C/c1ccccc1`: the fold change was 0.953 (inactive) under setting [1] and 1.17 under setting [2]. In addition, the cell count under setting [3] is 5920 and the cell count under setting [4] worked out at 6210.

Take `CCCCCCCC(=O)CC[C@@H]1[C@@H](C/C=C\CCCC(=O)O)[C@@H](O)C[C@H]1O`: the fold change reads like this: under setting [1], 0.944 (inactive); under setting [2], 1.3. Further, the cell count by setting is: under setting [3], 5400; under setting [4], 5720.

For `NC(=O)c1cccc(-c2cccc(OC(=O)NCCCCCCc3ccccc3)c2)c1`, the fold change is, setting by setting: under setting [1], 0.904 (inactive); under setting [2], 0.743. Besides, the cell count under setting [3] was 5110 and the cell count under setting [4] worked out at 5650.

On to `CCCCCCCCCCCCCCCC(=O)OC[C@@H](O)COP(=O)([O-])OCC[N+](C)(C)C`, for which the fold change by setting is: under setting [1], 1.02 (inactive); under setting [2], 1.32. Besides, the cell count runs as follows: under setting [3], 5910; under setting [4], 5770.

Consider `CCCOCCCCCCCCCC(=O)O`, for which the fold change by setting is: under setting [1], 1.02 (inactive); under setting [2], 1.03. The cell count under setting [3] turned out to be 6150 and the cell count under setting [4] stood at 6040.

On to `c1ccc([B-]2(c3ccccc3)[NH2+]CCO2)cc1`, for which the fold change runs as follows: under setting [1], 0.926 (inactive); under setting [2], 1.45. Besides, the cell count reads like this: under setting [3], 3950; under setting [4], 4260.

Take `CC(C)OC(=O)CCC/C=C\C[C@@H]1[C@@H](/C=C/[C@@H](O)CCc2ccccc2)[C@H](O)C[C@@H]1O`: the fold change was 0.961 (inactive) under setting [1] and 1.39 under setting [2]. The cell count under setting [3] worked out at 5640 and the cell count under setting [4] stood at 5870.

As to `COc1ccc(C2=N[C@@H](c3ccc(Cl)cc3)[C@@H](c3ccc(Cl)cc3)N2C(=O)N2CCNC(=O)C2)c(OC(C)C)c1`, the fold change was 1.1 (inactive) under setting [1] and 0.974 under setting [2]. The cell count is, setting by setting: under setting [3], 4290; under setting [4], 3920.

`C[C@H](N)C(=O)CCCCCC(=O)O`: the fold change under setting [1] is 1.03 (inactive) and the fold change under setting [2] was determined as 0.642. Besides, the cell count came out at 6090 under setting [3] and 5890 under setting [4].

Regarding `O=C1C(c2ccccc2)N(c2ccc(Br)cc2)C(=O)N1c1ccc(Br)cc1` (stereo not given), the fold change by setting is: under setting [1], 0.936 (inactive); under setting [2], 0.667. For the same compound, the cell count is, setting by setting: under setting [3], 5960; under setting [4], 6370.

Turning to `c1ccc2c(NCCCCCCCNc3c4c(nc5ccccc35)CCCC4)c3c(nc2c1)CCCC3`, the fold change was 1.06 (inactive) under setting [1] and 0.663 under setting [2]. Moreover, the cell count by setting is: under setting [3], 4480; under setting [4], 4230.

Turning to `C=CC[C@@H]1/C=C(\C)C[C@@H](C)C[C@H](OC)[C@H]2O[C@@](O)(C(=O)C(=O)N3CCCC[C@H]3C(=O)O[C@H](/C(C)=C/[C@@H]3CC[C@@H](O)[C@H](OC)C3)[C@H](C)[C@@H](O)CC1=O)[C@H](C)C[C@@H]2OC`, the fold change is 0.908 (inactive) under setting [1] and 0.315 under setting [2]. For the same compound, the cell count is 5040 under setting [3] and 5550 under setting [4].

Turning to `CCCCCCCCCCCCCCCCOC[C@H](COP(=O)([O-])OCC[N+](C)(C)C)OC`, the fold change under setting [1] was 0.789 (inactive) and the fold change under setting [2] was found to be 1.27. Also, the cell count stood at 5780 under setting [3] and 7330 under setting [4].

Take `CCCCCCCCCCCC(=O)CC(=O)N[C@H]1CCOC1=O`: the fold change reads like this: under setting [1], 1.1 (inactive); under setting [2], 1.72. Further, the cell count came out at 6190 under setting [3] and 5610 under setting [4].

With `CO[C@H]1CC(O[C@@H]2/C(C)=C/C[C@@H]3C[C@@H](C[C@]4(C=C[C@H](C)[C@@H](C5CCCCC5)O4)O3)OC(=O)[C@@H]3C=C(C)[C@@H](O)[C@H]4OC/C(=C\C=C\[C@@H]2C)[C@]43O)O[C@@H](C)C1O[C@H]1C[C@H](OC)[C@@H](O)[C@H](C)O1` (stereo not given in full), the fold change under setting [1] was 0.703 (inactive) and the fold change under setting [2] worked out at 1.24. Besides, the cell count runs as follows: under setting [3], 405; under setting [4], 576.

On to `CC(C)[C@H](O)CC[C@@H](C)[C@H]1CC[C@H]2[C@@H]3CC=C4C[C@@H](O)CC[C@]4(C)[C@H]3CC[C@]12C`, for which the fold change is 0.898 (inactive) under setting [1] and 0.825 under setting [2]. The cell count under setting [3] stood at 5260 and the cell count under setting [4] turned out to be 5860.

For the compound `Cc1c(C)c2c(c(C)c1O)CCC(C)(CCCC(C)C(=O)O)O2` (stereo not given), the fold change was 0.962 (inactive) under setting [1] and 0.303 under setting [2]. Also, the cell count under setting [3] turned out to be 5890 and the cell count under setting [4] worked out at 6120.

In the case of `O=C(O)CCCCCC[C@H]1C(=O)C[C@@H](O)[C@@H]1/C=C/[C@@H](O)Cc1ccccc1`, the fold change runs as follows: under setting [1], 1.03 (inactive); under setting [2], 1.38. For the same compound, the cell count came out at 5710 under setting [3] and 5540 under setting [4].

Turning to `CCCCC/C=C\C/C=C\CC/C=C\CCCC(=O)OC`, the fold change reads like this: under setting [1], 0.951 (inactive); under setting [2], 0.414. In addition, the cell count was 6030 under setting [3] and 6340 under setting [4].

Consider `CCCCC[C@H](O)C/C=C1/C(=O)C[C@H](O)[C@@H]1C/C=C\CCCC(=O)O`, for which the fold change under setting [1] is 0.935 (inactive) and the fold change under setting [2] worked out at 1.09. Further, the cell count was 5280 under setting [3] and 5650 under setting [4].

Regarding `NCc1cccc2ccncc12`, the fold change reads like this: under setting [1], 0.913 (inactive); under setting [2], 0.524. Moreover, the cell count is, setting by setting: under setting [3], 5270; under setting [4], 5780.

On to `CCCCC[C@H](O)/C=C/[C@H]1[C@H](O)CC(=O)[C@@H]1CCCCCCCO`, for which the fold change is 0.891 (inactive) under setting [1] and 2.02 under setting [2]. For the same compound, the cell count runs as follows: under setting [3], 5100; under setting [4], 5730.
